CYP2C19 inhib: human CYP2C19 inhibition; inhibition, % at 5 µM; CYP2C19 Supersomes, luciferin-H EGE luminescence, 30 min; 96,000 compounds, 21% hits;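 active means CYP2C19 inhibition above a set limit at 5 µM in the primary screen, cut at about 50% in these data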
Target sequence (P33261 whole entry, looked up): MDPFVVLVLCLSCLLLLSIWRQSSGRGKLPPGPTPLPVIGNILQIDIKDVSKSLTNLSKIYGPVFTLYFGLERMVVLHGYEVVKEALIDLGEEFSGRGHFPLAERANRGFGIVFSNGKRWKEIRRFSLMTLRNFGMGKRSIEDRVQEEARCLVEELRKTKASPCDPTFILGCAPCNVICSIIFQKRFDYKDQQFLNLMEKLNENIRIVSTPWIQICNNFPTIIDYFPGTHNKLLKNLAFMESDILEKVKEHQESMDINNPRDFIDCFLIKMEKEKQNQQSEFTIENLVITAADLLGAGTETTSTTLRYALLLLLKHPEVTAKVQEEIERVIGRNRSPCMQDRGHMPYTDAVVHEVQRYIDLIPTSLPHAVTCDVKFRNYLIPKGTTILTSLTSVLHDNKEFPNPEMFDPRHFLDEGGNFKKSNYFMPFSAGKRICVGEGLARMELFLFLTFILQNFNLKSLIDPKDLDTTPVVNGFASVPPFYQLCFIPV
EphB4 ephrin blk: blocks human EphB4 binding to ephrin-B2. P54760. EphB4 LBD / TNYL-RAW-Alexa532 peptide, fluorescence polarization. inhibition, % at 7 µM. 97,000 compounds, 0.15% hits. AID 720;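 active means inhibition above the screen-wide mean inhibition plus 3 SD, cut at about 15% in these data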
CYP2C9 act: activators of human CYP2C9; P11712; recombinant CYP2C9, luciferin-H conversion, luminescence; stronger effect = higher value; factor 1 = untreated enzyme, 0 = blocked; activation factor at 5 µM; 96,000 compounds, 1.4% hits; AID 1024;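 active means activation factor of 2 or more for CYP2C9 at a 5 µM dose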
CYP2C19 activ: increases human CYP2C19 enzyme activity | 96,000 tested, under 10 active | activation factor at 5 µM | AID 1025 | recombinant CYP2C19, luciferin-H EGE luminescence; stronger effect = higher value; 0 = fully inhibited enzyme, 1 = untreated enzyme;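 active means activation factor of at least 2 at 5 µM in the primary screen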
CYP2C9 inhib: blocks human cytochrome P450 2C9 | P11712 | 96,000 compounds, 20% hits | inhibition, % at 5 µM | CYP2C9 Supersomes, luciferin-H conversion, luminescence;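 active means blocking of liver enzyme CYP2C9 beyond about 50% at 5 µM, limit read from the data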
Large screens that a line does not name were inactive. Shown are actives, neighbours in structure and some others; about 27% of the full set was active somewhere.

CCC(=O)N(CC)C1=C(O)c2ccccc2C(=O)C1=O	none
Cc1cc(C(C)(C)C)oc1C(=O)N(CC(=O)NC1CCCC1)Cc1ccccc1	none
COc1ccc(CNc2nc(NCc3ccc(OC)cc3)n(S(C)(=O)=O)n2)cc1	none
CCOC(=O)C1=C(Cc2ccc(F)cc2)C(=O)c2ccccc2C1=O	CYP2C19 inhib 87.3
CCCn1c(CCNC(=O)c2cccs2)nc2ccccc21	none (no result: CYP2C19 inhib, CYP2C9 act, CYP2C19 activ, CYP2C9 inhib)
O=S(=O)(c1ccc(-c2nc3ccccc3s2)cc1)N1CCCC1	CYP2C9 inhib 77
COc1ccc(OCCCC(=O)Nc2cc([N+](=O)[O-])ccc2C)cc1	CYP2C9 act 2.6
O=C(COC(=O)c1ccccn1)NC12CC3CC(CC(C3)C1)C2	CYP2C19 inhib 80
Cc1cc(C)nc(-n2nc(C)c(Sc3ccc(F)cc3)c2N)n1	CYP2C19 inhib 79, CYP2C9 inhib 66
Fc1ccc(NC(=S)N/N=C/c2cccc(Br)c2)c(F)c1	none
CCSc1nc2cc(C(=O)OC)ccc2c(=O)n1CC	none (no result: CYP2C19 inhib, CYP2C9 act, CYP2C19 activ, CYP2C9 inhib)
COc1cc([N+](=O)[O-])ccc1NC(=O)CCCOc1ccccc1	CYP2C19 inhib 64
CN1CCN(CC(=O)N2c3ccccc3C(C)(c3ccc(Cl)cc3)CC2(C)C)CC1 (stereo not given)	none
O=C(C1CCN(S(=O)(=O)c2ccc3ccccc3c2)CC1)N1CCN(c2ncccn2)CC1	CYP2C19 inhib 70.8
CCNC(=O)NC(=O)C(C)OC(=O)c1oc2ccc(OCC)cc2c1C (stereo not given)	none
COc1ccc(C)cc1S(=O)(=O)N(C)CC(=O)Nc1ccccc1	CYP2C19 inhib 91, CYP2C9 inhib 90
Cn1ncc(C#N)c1NC(=O)C1CC(c2ccc(Cl)cc2)=NO1 (stereo not given)	CYP2C19 inhib 72.1
COc1ccc(NC(=O)CSc2nnc(COc3ccccc3)n2Cc2ccco2)cc1OC	none
CCOC(=O)c1cc2c(=O)n3ccccc3nc2n(Cc2ccccc2Cl)c1=N	CYP2C9 inhib 56.8 (no result: EphB4 ephrin blk)
CCOc1ccc2nc(NC(=O)C(CC)Sc3nc(C)cc(=O)[nH]3)sc2c1 (stereo not given)	CYP2C9 inhib 68
CC1CCCCC1NC(=O)CCCc1nc2ccccc2c(=O)[nH]1 (stereo not given)	none
COc1cc(C(=O)N2CCN=C2c2ccccc2)cc(OC)c1OC	none
COc1ccc(S(=O)(=O)N2CCN(C(=O)c3c(-c4ccccc4)noc3C)CC2)cc1	none
CC1=C(C(=O)Nc2ccccc2C)C(c2ccc(C)o2)n2c(s/c(=C/c3ccccc3)c2=O)=N1 (stereo not given)	none
COc1cccc(/C=N/NC(=O)c2ccc(OCc3cccc(Br)c3)cc2)c1	CYP2C9 inhib 83.8
CC(C)Oc1ccc(-c2nn(-c3ccccc3)cc2/C=c2\sc3ncnn3c2=O)cc1	none
C=CCn1c(SCc2ccccc2C#N)nnc1-c1cc(Br)ccc1O	CYP2C19 inhib 99, CYP2C9 inhib 78
O=C(CSc1nnc(-c2ccco2)o1)NC1CCCCCC1	CYP2C19 inhib 75
O=C(CSc1nnc2ccccn12)c1ccc(OC(F)F)cc1OC(F)F	CYP2C19 inhib 76
O=C(c1cc(C2CC2)on1)N1CCN(c2ccccc2)CC1	CYP2C19 inhib 90.6, CYP2C9 inhib 52.3
CCOC(=O)N1CCC(N2Cc3cccc(C(=O)O)c3C2=O)CC1	none (no result: EphB4 ephrin blk)
COc1ccc(Cl)cc1N(C)C(=O)CCc1nc(-c2ccc(C)cc2)no1	CYP2C19 inhib 92, CYP2C9 inhib 94
COc1cccc(C(=O)N(C)c2nnc(-c3ccncc3)s2)c1	CYP2C19 inhib 100.0, CYP2C9 inhib 89.3
Cc1cc(NC(=O)COC(=O)c2cccc(S(=O)(=O)N3CCOCC3)c2)no1	none
Cc1nn(C)c(C)c1NC(=O)CSc1nc(Cc2ccccc2)nc2c1cnn2-c1ccccc1	none (no result: CYP2C19 inhib, CYP2C9 act, CYP2C19 activ, CYP2C9 inhib)
COc1cccc(OCc2nnc(SCC(=O)OCc3ccccc3)o2)c1	CYP2C19 inhib 76, CYP2C9 inhib 62
CCn1c(SCC(=O)Nc2nc(C)c(C)s2)nnc1-c1ccco1	CYP2C19 inhib 79.5
CCn1nc(NC(=O)c2cccnc2)c2cc3cccc(C)c3nc21	none
Cc1cc(C(=O)COC(=O)CCC(=O)c2ccc3c(c2)OCCO3)c(C)n1Cc1ccco1	CYP2C19 inhib 67.4, CYP2C9 inhib 67.7
COc1ccc(C)cc1S(=O)(=O)N(CC(=O)O)c1ccccc1	none
CCCN1C(=O)c2ccccc2NC1c1ccc(OC)cc1OC (stereo not given)	CYP2C19 inhib 63.3, CYP2C9 inhib 52.7
CCCCc1ccc(/C=C2\C(=O)c3ccccc3C(O)=C2C(=O)OCC)cc1	CYP2C19 inhib 67, CYP2C9 inhib 90
Cc1nn(Cc2ccccc2)c(C)c1NC(=O)CSc1nc(C2CC2)nc2c1cnn2-c1ccccc1	CYP2C9 inhib 64
CCOC(=O)c1cc(C(=O)Nc2ccc(C)c(F)c2)nn1C	none
CCOc1ccc(NS(=O)(=O)c2ccc3c(c2)CCN3C(=O)CCC(=O)O)cc1	none
COC(=O)C1=C(N)Oc2cc(N(C)C)ccc2C1c1ccccc1OC (stereo not given)	none
CCOc1ccc2nc(NC(=O)c3ccoc3C)sc2c1	CYP2C19 inhib 100, CYP2C9 inhib 85
CC1CC(C)CN(C(=O)CNS(=O)(=O)c2ccc(Br)s2)C1 (stereo not given)	none
CCCN(CCC)c1nc(N)nc(-c2cc(Cl)ccc2OC)n1	CYP2C19 inhib 57.5
Cc1cc(NC(=O)COc2ccc(N(C)S(=O)(=O)c3ccccc3)cc2)no1	CYP2C9 inhib 55
COc1cc(C)c(C(C)C)cc1S(=O)(=O)N1CCN(C)CC1	none
CCOc1ccccc1NC(=O)CN(Cc1ccccc1)S(C)(=O)=O	CYP2C19 inhib 93.6
O=c1oc2ccccc2cc1-c1cn2cccnc2n1	CYP2C19 inhib 57
CC(C)C(=O)Nc1ccc(Nc2ccccc2)cc1	CYP2C19 inhib 55, CYP2C9 inhib 55
CC(OC(=O)c1cc2sccc2n1C)C(=O)NCC1CCCO1 (stereo not given)	none
O=S(=O)(NCc1cccnc1)c1cc(Cl)ccc1Cl	none
CCOC(=O)c1cc2c(=O)n3ccccc3nc2n(CCOC)c1=NC(=O)c1ccncc1	none
Cc1cc2ncn(-c3nnnn3-c3ccccc3)c2cc1C	none
Cc1ccc(C(=O)NCc2cccs2)cc1S(=O)(=O)N1CCCCC1	CYP2C9 inhib 56.0 (no result: EphB4 ephrin blk)
O=C(CSc1nc(-c2ccccc2Cl)ns1)NCc1ccco1	CYP2C9 inhib 62.6
CC(C)N(C(=O)c1ccc2nc3c4ccccc4c4ccccc4c3nc2c1)C(C)C	none (no result: CYP2C19 inhib, CYP2C9 act, CYP2C19 activ, CYP2C9 inhib)
Cc1cccc(NC(=O)NCc2ccccn2)c1	none (no result: CYP2C19 inhib, CYP2C9 act, CYP2C19 activ, CYP2C9 inhib)
Cc1ccc(Cl)cc1N1CCN(C(=O)c2cn(C)c(=O)c3c2c2ccccc2n3C)CC1	CYP2C19 inhib 86.0, CYP2C9 inhib 96.4
O=C(C/C=N/OCc1ccc(Cl)cc1Cl)c1ccccc1	none
CCCc1nc(SCC(=O)N2CCCC2)c2ccccc2n1	none
O=C(Nc1ccon1)c1cccc(S(=O)(=O)N2CCCCCC2)c1	CYP2C19 inhib 93, CYP2C9 inhib 65
COC(=O)c1ccc(Cn2nc(C(F)(F)F)cc2C)cc1	CYP2C19 inhib 69

Screens: PubChem BioAssay, several laboratories
